The values that follow come from PubChem BioAssay AID2553 (Johns Hopkins Ion Channel Center, 2010).

The structures appear in SMILES notation. Among all 310,000 compounds or so, about 3,300 (1.1%) were called active.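 The calls were made as follows: active = B-score under library mean minus 3 SD, initial fluorescence not abnormally high, positive integrated signal ratio; inactive = the rest.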 For the sample, actives were picked, then their nearest neighbours and some compounds at random.

In this experiment the target is Short transient receptor potential channel 6 (Mus musculus) (UniProt Q61143). Nature of the experiment: mouse TRPC6 channel inhibitors, primary screen, cell-based, HEK293, membrane potential dye (AID 2553).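 As to B-score: B-score derived from integrated fluorescence ratio over the kinetic read; more negative B-score means stronger inhibition of depolarization.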 The settings on record: ACh-evoked depolarization, at 10 µM; active compounds read low.
Chain of Short transient receptor potential channel 6 (Mus musculus) (Q61143 whole entry, looked up): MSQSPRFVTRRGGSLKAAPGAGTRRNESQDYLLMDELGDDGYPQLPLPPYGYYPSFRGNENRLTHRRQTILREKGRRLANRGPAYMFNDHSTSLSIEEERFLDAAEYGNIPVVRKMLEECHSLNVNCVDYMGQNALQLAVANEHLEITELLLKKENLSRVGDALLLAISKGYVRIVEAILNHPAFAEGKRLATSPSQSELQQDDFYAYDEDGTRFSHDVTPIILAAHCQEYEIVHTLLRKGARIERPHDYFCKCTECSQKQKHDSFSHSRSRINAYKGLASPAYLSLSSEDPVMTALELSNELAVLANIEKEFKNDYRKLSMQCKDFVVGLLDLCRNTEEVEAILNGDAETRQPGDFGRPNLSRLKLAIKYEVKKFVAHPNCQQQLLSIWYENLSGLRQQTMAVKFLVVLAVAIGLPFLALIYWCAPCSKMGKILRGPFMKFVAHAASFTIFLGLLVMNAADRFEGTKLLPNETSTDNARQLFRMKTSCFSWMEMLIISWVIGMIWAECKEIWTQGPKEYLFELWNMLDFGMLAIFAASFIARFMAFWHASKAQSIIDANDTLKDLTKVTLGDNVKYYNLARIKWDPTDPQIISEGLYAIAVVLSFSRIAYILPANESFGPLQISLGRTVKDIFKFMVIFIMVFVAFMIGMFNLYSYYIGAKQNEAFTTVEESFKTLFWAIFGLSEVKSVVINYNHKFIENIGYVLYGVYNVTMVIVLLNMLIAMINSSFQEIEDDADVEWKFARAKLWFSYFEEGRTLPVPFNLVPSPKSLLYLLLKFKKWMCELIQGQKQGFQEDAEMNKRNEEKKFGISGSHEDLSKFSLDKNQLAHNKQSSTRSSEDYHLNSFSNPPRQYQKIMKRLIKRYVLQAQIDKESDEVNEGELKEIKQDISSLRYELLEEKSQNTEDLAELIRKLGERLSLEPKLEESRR
In the case of `CN(C(=O)COc1nnc(-c2cccs2)c(-c2cccs2)n1)c1ccccc1`, the B-score entry was “inactive”.
The entry for `CC(=O)c1cc(C#N)c(SCC(=O)Nc2nccs2)nc1C` is “inactive”; for `Cc1ccc(C(C(=O)NCC2CCCO2)N(C(=O)c2snc(C(N)=O)c2N)c2ccc(C(C)C)cc2)o1` (stereo not given) it is “inactive”.
On to `Fc1c(F)c(C(F)(F)F)c(F)c(F)c1N1CCN(c2ccc3nnc(C(F)(F)F)n3n2)CC1`, for which the B-score entry is “inactive”.
The figure for `CC(C)c1ccc(OCC(O)Cn2cnc3ccccc32)cc1` (stereo not given) is -9.55 (active).
As to `Cc1cccc(NC(=O)Nc2ccc3c(c2)OCO3)n1`, the B-score entry is “inactive”.
The same measure for `CN1CCN(c2ccc([N+](=O)[O-])c(Sc3nc4ccccc4[nH]3)c2)CC1`: -5.53 (active).
On to `CCN(CCCNC(=O)c1ccc2c(c1)NC(=O)CN2C)c1cccc(C)c1`, for which the B-score result was “inactive”.
The same measure for `CCN(Cc1ccncc1)C(=O)c1cccc(S(=O)(=O)N2CCOCC2)c1`: “inactive”; for `OCCC1CN(Cc2ccc3nsnc3c2)CCN1C1CCCC1` (stereo not given): -6.69 (active); for `Cc1ccc(NC(=O)COC(=O)CNC(=O)c2ccc(Cl)cc2Cl)cc1S(=O)(=O)N1CCOCC1`: “inactive”.
The same measure for `O=C(N/N=C\C1CC=CCC1)c1ccc(Br)o1` (stereo not given): “inactive”; for `CCOc1ccc(C(=O)N(Cc2ccc(N(C)C)cc2)C2CCS(=O)(=O)C2)cc1` (stereo not given): “inactive”; for `O=C1c2ccccc2C(=O)c2c1cccc2N1CCN(CCO)CC1`: -11.5 (active).
As to `CCCCOC(=O)CCCc1ccc([N+](=O)[O-])cc1[N+](=O)[O-]`, the B-score result is “inactive”.
As to `CCc1ccccc1NC(=O)CSc1nnc([C@@H](NC(=O)OC(C)(C)C)C(C)CC)o1` (stereo not given in full), the B-score result was “inactive”.
For `C=CCSC(CC)(CC)C(N)=O`, the B-score result was “inactive”.
The same measure for `Cc1cc(S(=O)(=O)NCC(C)C)ccc1OCC(=O)NC1CC1`: “inactive”.
Regarding `CC(C)c1ccc(S(=O)(=O)N2CCN(C(=O)c3ccc(N4CCCC4)c([N+](=O)[O-])c3)CC2)cc1`, the B-score result was “inactive”.
For the compound `O=C(NCc1ccccc1)C1C(=O)N(Cc2ccccc2)C(=O)C1C1(O)CCCC1` (stereo not given), the B-score result is “inactive”.
The same measure for `O=C(NCCN1CCOCC1)c1ccc2c(c1)N(Cc1ccc(Cl)cc1)CCS2`: “inactive”; for `Cc1ccc(-c2nc(CSCC(=O)NC3CCN(Cc4ccccc4)CC3)c(C)o2)cc1`: “inactive”.
Consider `CC(=O)Nc1ccc(S(=O)(=O)NC2(C(F)(F)F)C(=O)NC(C)=C2C#N)cc1` (stereo not given), for which the B-score result is “inactive”.
In the case of `CCCCCCCCCCOC(=O)C[N+](C)(C)CC1CCCCC1O` (stereo not given), the B-score is -9.01 (active).
The same measure for `COc1ccc(CCn2c(=N)c(C(=O)NCC3CCCO3)cc3c(=O)n4cccc(C)c4nc32)cc1OC` (stereo not given): “inactive”; for `CCOC(=O)N1CCC(N2Cc3cccc(C(=O)Nc4ccc(S(=O)(=O)N(CC)CC)cc4)c3C2=O)CC1`: “inactive”; for `O=C(NCCCn1ccnc1)C(=O)NCC1OCCN1S(=O)(=O)c1cc(F)ccc1F` (stereo not given): “inactive”.
On to `COCc1ccc(C(=O)N2CCc3c([nH]c4ccccc34)C2c2ccccn2)s1` (stereo not given), for which the B-score result is “inactive”.
Regarding `O=C(COc1ccccc1)Nc1ccc(F)cc1`, the B-score result was “inactive”.
The entry for `CC(=O)OC(C(=O)NC1CCCCC1)c1ccccc1` (stereo not given) is “inactive”; for `Cc1nnc(SCc2ccc(C(=O)c3ccc(Cl)cc3)o2)n1-c1ccccc1` it is -6.02 (active); for `COc1ccc(Br)cc1/C=N/Nc1ccc(Cl)c(C(=O)O)c1` it is “inactive”.
The same measure for `N#C/C(=C1/CCCN1)c1ccccn1`: “inactive”; for `COc1ccccc1C1SCCN1C(=O)c1ccc([N+](=O)[O-])cc1` (stereo not given): -9.98 (active); for `NC(=O)c1cc2ccccc2o/c1=N/NC(=O)c1cccc(F)c1`: “inactive”.
For `Cc1ccccc1NC(=O)CNc1ccccc1N1CCCCC1`, the B-score was -6.42 (active).
Take `CCC(C(=O)OCCN(CC)CC)c1ccccc1` (stereo not given): the B-score result is “inactive”.
On to `CCc1ccc(NC(=O)Cn2ncn3c(cc4ccccc43)c2=O)cc1`, for which the B-score result was “inactive”.
For `CN1CC(c2ccccc2)C2(COc3ccccc3C2=O)C12C(=O)Nc1ccccc12` (stereo not given), the B-score entry is “inactive”.
Regarding `COC(=O)c1cccc(N(C(=O)c2ccco2)C(C(=O)NC2CCCC2)c2ccco2)c1` (stereo not given), the B-score entry was “inactive”.
For the compound `COC(=O)c1ccccc1NC(=O)C1CC(=O)N(c2ccc(OC)cc2)C1` (stereo not given), the B-score result is “inactive”.
As for `Cc1nnc(SCC(=O)NCCOc2ccc(Cl)cc2)n1-c1ccccc1`, the B-score result was “inactive”.
`O=C(NCCc1ccccc1)c1ccc2c(c1)N(Cc1ccccc1)CCS2`: the B-score entry was “inactive”.
With `CCOc1cccc(/C=N/NC(=S)NCCN2CCOCC2)c1O`, the B-score entry is “inactive”.
For `CCC(=O)NC(Nc1nc2ccc(C)cc2s1)(C(=O)OC)C(F)(F)F` (stereo not given), the B-score entry is “inactive”.
For `COC(=O)C1=C(C)N(C)C(=S)NC1c1cc(OC)ccc1OC` (stereo not given), the B-score entry was “inactive”.
Consider `O=C(CN1CCN(C(=O)C2CCCO2)CC1)Nc1c(Cl)cccc1Cl` (stereo not given), for which the B-score result is “inactive”.
Regarding `Clc1ccc(-n2nnnc2-c2cnc(-c3ccccn3)nc2-c2cccs2)cc1`, the B-score was -6.02 (active).
With `COc1ccc(NC(=O)CSc2nnc(-c3ccccc3F)n2C2CC2)cc1S(N)(=O)=O`, the B-score result was “inactive”.
As to `N=c1c2c3c(sc2nc2n1CCCCC2)CCCC3`, the B-score was -10.6 (active).
As for `Cc1ccc(-c2nc(COC(=O)c3c(C)noc3C)cs2)cc1`, the B-score entry was “inactive”.
The entry for `O=S(=O)(c1ccc(Cl)s1)N1CCC2(CC1)OCCO2` is “inactive”; for `NNC(=O)C1CCCn2c1nc1sc3c(c1c2=O)CCCC3` (stereo not given) it is “inactive”.
The entry for `COc1ccc(C)cc1S(=O)(=O)Nc1cc2c3c(c1)CCC(=O)N3CCC2` is “inactive”; for `O=C(NC1C2CC3CC(C2)CC1C3)c1ccc(N2CCNCC2)c([N+](=O)[O-])c1` (stereo not given) it is -6.41 (active).
Turning to `CCCCNc1nc2ccccc2nc1NS(=O)(=O)c1cccs1`, the B-score result is “inactive”.
With `CC(C)Cc1nc(N2CCOCC2)c(C#N)c2c1CCC2`, the B-score result was “inactive”.
With `CCN(C(=O)Cc1c(C(=O)O)n(CC)c2ccccc12)c1ccccc1C`, the B-score entry was “inactive”.
For the compound `Cc1ccc(NC(=S)Nc2ccc(F)cc2)cc1`, the B-score result was “inactive”.
On to `CCCn1nc(NC(=O)C(C)C)c2cc3cc(OC)ccc3nc21`, for which the B-score result is “inactive”.
On to `O=C(NCCc1c[nH]c2ccccc12)c1cccc(Br)c1`, for which the B-score result was “inactive”.
For the compound `C=C(C)Cn1c(C)cc(C)c(S(=O)(=O)c2ccccc2C)c1=O`, the B-score entry was “inactive”.
Turning to `COc1ccc(Cc2nnc(SCC(=O)N(c3ccccc3)C(C)C)n(N)c2=O)cc1`, the B-score result is “inactive”.
For `Cc1nnc(SCC(=O)N2CCN(c3ccccc3)CC2)n1-c1ccccc1`, the B-score result was “inactive”.
For `CC1CCC(NS(=O)(=O)c2ccc3c(c2)CC(=O)N3)CC1` (stereo not given), the B-score result was “inactive”.
On to `O=C(CN1CCCCCC1)NCCN1C(=O)S/C(=C\c2ccccc2Cl)C1=O`, for which the B-score was -5 (active).
For `O=S(=O)(Cc1nnnn1-c1ccccc1)c1ccccc1`, the B-score result was “inactive”.
On to `CC1=C[C@H]2Cc3cc(C)cc(C)c3S(=O)(=O)[C@@H]2C=C1`, for which the B-score entry was “inactive”.
The entry for `Cc1ccccc1OCC(=O)N(Cc1cccc(F)c1)C1CCS(=O)(=O)C1` (stereo not given) is “inactive”.
Regarding `Cc1cccc(NC(=S)NCCN(C2CCCCC2)C2CCCC2)c1`, the B-score is -5.75 (active).
Turning to `Cc1c(-c2ccccc2)n[nH]c1C(=O)N=Nc1c(O)[nH]c2ccccc12`, the B-score entry is “inactive”.
As for `CCCCCOC(=O)c1ccc(N2C(=O)C3C4C=CC(C4)C3C2=O)cc1` (stereo not given), the B-score entry is “inactive”.
In the case of `CC(Nc1nc(N2CCN(CCO)CC2)nc2ccccc12)c1ccccc1` (stereo not given), the B-score result was “inactive”.
In the case of `COc1ccc(COCCN2CCN(S(=O)(=O)c3ccccc3)CCC2=O)cc1`, the B-score entry was “inactive”.
The same measure for `O=C(C[n+]1ccc2c(c1)nnn2-c1ccccc1)c1ccc(Cl)cc1`: -5.81 (active); for `Clc1cc(NC2CCCCC2)ncn1`: “inactive”.
For `COCCNc1ccc(-c2n[nH]c(=O)c3ccccc23)cc1[N+](=O)[O-]`, the B-score entry is “inactive”.
Consider `O=C(Nc1cccc(Cl)c1)Nc1ccccc1NS(=O)(=O)c1cccs1`, for which the B-score is -5.11 (active).
The same measure for `COC(=O)c1c(-c2cccs2)csc1NC(=O)CSc1ncnc2sc(C)c(C)c12`: “inactive”; for `CC(C)CNC(=S)Nc1ccc(F)cc1`: “inactive”.
With `Cn1c(S(=O)(=O)O)nc2ccccc21`, the B-score entry is “inactive”.
Turning to `CCCC(C)C(=O)NCc1ccncc1` (stereo not given), the B-score entry was “inactive”.
Turning to `COc1ccc(C(=O)N/N=c2\oc3ccccc3cc2C(N)=O)cc1`, the B-score entry was “inactive”.
As to `CCOC(=O)c1cc(NC(=O)c2ccc(Cl)cc2)c(=O)oc1-c1ccccc1`, the B-score entry is “inactive”.
`COc1cc(CNC2CCCCC2)c(Br)cc1OC1CCCC1`: the B-score result is “inactive”.
`Cc1cc2oc3ccc(NCCC4CCCN4C)cc3c(=O)c2cc1C` (stereo not given): the B-score was -9.21 (active).
Regarding `O=C(O)C1CCCCC1C(=O)N1CCN(S(=O)(=O)c2ccc(F)cc2)CC1` (stereo not given), the B-score entry is “inactive”.
In the case of `CCOC(=O)c1sc2nc(C)[nH]c(=O)c2c1C`, the B-score entry is “inactive”.
For the compound `O=C(Nc1cccc2ccccc12)N1CCN(Cc2ccc3c(c2)OCO3)CC1`, the B-score result is “inactive”.
The same measure for `N=c1c2c3c(sc2ncn1CCCN1CCOCC1)CCCCC3`: -5.61 (active); for `CCOc1cc(-c2conc2N)cc(OCC)c1OCC`: “inactive”; for `Cc1ccccc1N1C(=O)C2ON(c3ccccc3)C(c3ccncc3)C2C1=O` (stereo not given): “inactive”.
`CCCc1cc(=O)oc2c(C)c(O)c(CN3CCCCC3)cc12`: the B-score is -5.62 (active).
The entry for `COc1ccc2c(C)cc3nnnn3c2c1` is “inactive”.
Turning to `COc1cccc(NC(=O)C/C(C)=N/NC(=O)C2CCCCC2)c1`, the B-score result was “inactive”.
Turning to `Nc1ccc(C(=O)N2CCN(S(=O)(=O)c3ccc(Cl)cc3)CC2)cc1[N+](=O)[O-]`, the B-score is -5.95 (active).
Consider `Cc1ccc(NC2CCCN(C(=O)CCc3cn[nH]c3)C2)cc1C` (stereo not given), for which the B-score result was “inactive”.
On to `CN(C)c1ccc(C2N(C)C(=O)c3ccccc3N2C)cc1` (stereo not given), for which the B-score was -7.38 (active).
In the case of `CC1CC(C)CN(CCOc2cccc3ccccc23)C1` (stereo not given), the B-score result is “inactive”.
The entry for `COC(=O)c1sccc1-n1cccc1C(=O)C(=O)N1CCCCC1` is “inactive”.
Regarding `CCOC(=O)c1sc(N(Cc2ccccc2)C(=O)CN2C(=O)CN(C)C2=O)nc1C`, the B-score result is “inactive”.
`CCc1ccccc1NC(=O)CN(c1ccc(OC)cc1OC)S(=O)(=O)c1ccccc1[N+](=O)[O-]`: the B-score result is “inactive”.
The same measure for `CCOc1ccc2nc(N(CCCN(C)C)C(=O)c3ccc(C(=O)c4ccccc4)cc3)sc2c1`: “inactive”; for `CC1(C)Cc2c(sc3nc4n(c(=N)c23)CCCCC4)CO1`: “inactive”; for `N=c1c2c(-c3ccccc3)c(-c3ccccc3)n(Cc3ccccc3)c2ncn1CCCO`: -7.35 (active).
